Compound activity deposited in PubChem BioAssay by The Scripps Research Institute Molecular Screening Center.
Hits are enriched below; roughly 4.1% of the tested compounds scored in any of these assays.
DAX1 inh-1: DAX1 (NR0B1) inhibition, primary screen. HEK293T StAR-luciferase reporter, SF-1/DAX-1 repression relief. inhibition, % at 6.8 µM. actives 1.1% (n = 370,000);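 active = inhibition above the mean over all tested compounds plus 3 SD, cut at about 3.6% in these data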;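 also: 0% = DAX-1 cells with DMSO and 100% = cells lacking DAX-1 with DMSO; higher inhibition means more luminescence from relief of DAX-1 repression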
hgDAF12 agonist: hgDAF-12 agonism, primary luciferase screen | HEK293 GAL4-hgDAF12 UAS-luciferase reporter, agonist luminescence; normalized to butyrate control | activation, % at 6.8 µM | actives 1.8% (n = 370,000) | AID 687014;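 active = activation above a cutoff set at the mean of all screened compounds plus 3 SD, cut at about 10% in these data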;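 also: 0% = DMSO wells and 100% = sodium butyrate wells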
ssDAF12 agonist: S. stercoralis DAF-12 activation, primary screen; HEK293 ssDAF-12/GRIP1 lit1-tk-luc reporter, luminescence; % of 3 µM dafachronic acid response; activation, % at 6.8 µM; actives 1% (n = 370,000);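 active = activation above the mean over all tested compounds plus 3 SD, cut at about 0.9% in these data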;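 also: 0% = DMSO-only wells and 100% = 3 µM delta7-dafachronic acid wells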
DAX1 inh-2: inhibits human nuclear receptor DAX1. P51843. HEK293 Gal4-DAX1 luciferase reporter, luminescence. inhibition, % at 6.75 µM. actives 0.99% (n = 340,000). AID 504766;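 active = inhibition above the mean over all tested compounds plus 3 SD, cut at about 4.2% in these data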;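 also: 0% = DAX1-transfected cells with DMSO and 100% = empty-vector control cells with DMSO; inhibition shows as a rise in luminescence from relieved DAX1 repression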
Target sequence (P51843 207-470 limits assumed): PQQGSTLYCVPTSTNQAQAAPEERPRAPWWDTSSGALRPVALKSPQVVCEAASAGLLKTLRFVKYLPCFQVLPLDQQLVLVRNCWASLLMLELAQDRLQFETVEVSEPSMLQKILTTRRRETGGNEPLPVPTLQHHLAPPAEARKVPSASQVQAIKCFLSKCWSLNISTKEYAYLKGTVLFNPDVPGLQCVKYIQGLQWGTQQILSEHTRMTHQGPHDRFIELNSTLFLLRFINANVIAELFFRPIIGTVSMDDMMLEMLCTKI
hcDAF-12 act: H. contortus DAF-12 activation, primary screen. HEK293 hcDAF-12 lit1-tk-luc reporter, luminescence; 0% DMSO, 100% Δ7-dafachronic acid. activation, % at 6.8 µM. actives 1.4% (n = 370,000). AID 652067;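 active = activation above the mean of all tested compounds plus 3 SD, cut at about 5.5% in these data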;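 also: 100% = response to 3 µM Δ7-dafachronic acid high control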
DAX1 conf: confirmation of human DAX1 (NR0B1) inhibitors; AID 652134; shares compounds with DAX1 inh-1; inhibition, % at 6.8 µM; actives 87% (n = 2,400); HEK293T StAR-promoter luciferase reporter, SF-1/DAX-1 repression;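 active = inhibition above the average of every tested compound plus 3 SD, cut at about 3.8% in these data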;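 also: 0% = DAX-1 cells with DMSO and 100% = no DAX-1 control cells with DMSO; active compounds raise luminescence by relieving repression of the StAR reporter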
SF1 AF2mut Luc: counter-screen for DAX1 inhibitors: nonselective inhibitors with SF-1 AF2 mutant; shares compounds with DAX1 inh-1; HEK293 StAR-luciferase, luminescence; inhibition, % at 6.8 µM; actives 78% (n = 2,400);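 active = inhibition above the mean of all tested compounds plus 3 SD, cut at about 3% in these data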;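 also: 0% = DAX-1 transfected cells with DMSO and 100% = cells without DAX-1 with DMSO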
Active calls of the source: *; x = no result given.

SMILES	DAX1 inh-1	hgDAF12 agonist	ssDAF12 agonist	DAX1 inh-2	hcDAF-12 act	DAX1 conf	SF1 AF2mut Luc
O=C(Nc1ccc(Br)cc1)N1CCc2ccccc2C1	5.3*	5.3	-0.4	1.4	1.4	5.5*	3.0*
O=C(Nc1ccc(Cl)c(Cl)c1)N1CCCCCC1	5.3*	6.8	-0.4	0.6	0.3	8.8*	4.8*
COc1ccc2oc(C(=O)Nc3nnc(C)s3)c(C)c2c1	10.4*	10.9*	0.1	-0.7	3.2	16.1*	5.9*
CCCCC(=O)c1ccc(O)cc1	-0.1	-0.1	-1.3	-0.5	1.8	x	x
CC(=O)c1cccc(NC(=O)c2ccc3c(c2)CCCC3)c1	8.2*	12.5*	-0.6	1.8	2.1	8.8*	5.4*
CC(=O)Nc1ccc(C(C)=NNC(=O)C2CCCC2)cc1	4.6*	2.9	-0.2	x	1.3	-2.3	-1.4
CCOC(=O)c1[nH]c2ccc(Br)cc2c1NC(=O)CCN1CCC(C)CC1	-0.6	-0.2	-0.5	0.4	-0.7	x	x
COc1ccc(SCC(O)Cn2c3ccccc3c3ccccc32)c(OC)c1 (stereo unspecified)	-0.2	-1.7	-0.7	x	2.0	x	x
O=S1(=O)c2ccc(Br)cc2OC[C@H](Cc2ccccc2)N1Cc1cn(CCC2OCCO2)nn1	-1.4	2.3	-1.5	x	-3.3	x	x
COc1cc(OC)c2c(-c3cccc(-c4ccc(NC(C)=O)cc4)c3)cc(=O)oc2c1	4.8*	0.8	-1.1	-0.9	-0.4	6.3*	-7.4
Cc1ccc(C(=O)Nc2ccc3c(c2)CCC3)cc1	4.6*	6.5	-0.4	-4.2	5.0	6.0*	4.2*
Cc1cc(C(=O)COC(=O)Cc2c(F)cccc2Cl)c(C)n1C	5.0*	10.0	-0.2	2.5	4.9	5.8*	3.2*
COc1ccc(S(=O)(=O)NCC(=O)N2CCN(c3ccccn3)CC2)c(OC)c1	-0.9	-2.7	-0.9	x	-3.5	x	x
O=C(Nc1ccc(CN2CCOCC2)cc1)c1cc2ccccn2n1	6.2*	5.1	-0.6	-2.3	4.4	9.8*	3.0*
COc1cccc(NC(=O)c2ccccc2Oc2ccccc2)c1	-0.2	0.1	-1.2	1.3	-2.0	x	x
CCOc1cc(NC(=S)NCCOC)c(OCC)cc1NC(=O)c1cccs1	-0.4	-3.2	-1.0	x	-1.9	x	x
COc1ccc(C(CNC(=O)c2cccc(NC(=O)c3cccs3)c2)N2CCCC2)cc1 (stereo unspecified)	4.5*	1.7	-0.7	0.9	1.1	6.4*	3.7*
COc1ccc(C2C(C(=O)NCc3ccccn3)c3ccccc3C(=O)N2C)cc1OC (stereo unspecified)	-0.1	-1.4	-0.8	1.0	-1.2	x	x
CCN(C[C@H]1N[C@@](C)(C(=O)OC)[C@H]2C(=O)N(Cc3ccccc3)C(=O)[C@@H]12)C(=O)COC	5.9*	1.3	0.5	-0.3	0.8	-0.5	0.4
CCOCC(=O)NC1CCc2cc(OC(=O)COCC)c(OC)c(OC)c2-c2ccc(SC)c(=O)cc21 (stereo unspecified)	4.5*	-3.7	-0.8	0.8	1.1	17.2*	-5.8
O=C(NN=Cc1ccccc1O)C(O)c1ccccc1 (stereo unspecified)	-0.1	-0.1	-0.6	0.6	1.4	x	x
Cc1ccc(NC(=O)Nc2ccc3c(c2)OCO3)c(OC(F)F)c1	5.7*	9.4	-0.1	1.9	0.5	9.1*	7.1*
O=C(NCCn1ccc2ccccc21)c1ccc2c(c1)OCO2	4.8*	7.5	0.0	3.2	4.2	12.7*	7.9*
COc1ccc(OCC(=O)N/N=C(\C)c2cccs2)cc1	0.0	0.8	-1.3	0.6	-0.7	x	x
CC(=O)O[C@@H]1CCC[C@@]2(C(=O)N(Cc3ccccc3)c3ccc(-c4c(C)noc4C)cc32)[C@H]1NC(=O)CCc1ccccc1	-1.4	-3.3	-1.1	x	-2.2	x	x
SMILES	DAX1 inh-1	hgDAF12 agonist	ssDAF12 agonist	DAX1 inh-2	hcDAF-12 act	DAX1 conf	SF1 AF2mut Luc
Nc1nc2c(C(=O)N3CCCC3)nnn2c2ccccc12	4.7*	10.9*	-0.6	x	3.4	9.2*	4.8*
O=C(OCCN1CCN(C2CN(Cc3cn(Cc4ccccc4Cl)nn3)S(=O)(=O)C2)CC1)c1cccs1 (stereo unspecified)	-0.6	1.1	-1.3	x	-1.6	x	x
COc1cccc(-c2cnc3c(NC=O)cc(-c4ccc(O)c(OC)c4)cn23)c1	-1.2	-1.6	-1.5	x	-2.5	x	x
NC(=O)c1sc2nc3c(cc2c1N)CCC3	0.1	9.1	-1.2	1.5	-1.3	x	x
COC(=O)C1CCN(C(=O)COC(=O)/C=C/c2ccc(O)c(OC)c2)CC1	8.5*	-2.4	-0.5	0.5	1.0	-0.3	-0.8
c1ccc(C2=NNC(=NC3CC3)SC2)cc1	6.8*	11.8*	0.8	-1.9	5.1	5.3*	1.7
NC(=O)c1ccc(NC(=O)COC(=O)c2cc3c(s2)CCC3)cc1	0.6	0.2	-0.9	0.8	0.8	x	x
CCOC(=O)N1CCN(C(=O)c2cc(COc3c(F)cccc3F)on2)CC1	7.8*	11.5*	0.8	1.2	3.1	8.9*	5.7*
CC(C)(C)c1cc(N2CCOCC2)n2ncc(-c3ccc(Cl)cc3)c2n1	0.6	3.3	-1.2	0.1	1.6	x	x
O=C(COc1ccc2ccccc2c1Br)Nc1cccnc1	5.1*	2.0	-0.7	0.4	-0.6	4.2*	1.6
CCc1ccc(/C=N/Nc2ncnc3nc[nH]c23)cc1	5.2*	10.9*	-0.7	-0.1	3.2	14.1*	1.0
CC1Cc2ccccc2N1C(=O)Cn1cnc2c1c(=O)n(C)c(=O)n2C (stereo unspecified)	0.0	0.8	-1.2	0.3	-1.2	x	x
CN(C(=O)c1cccc(NC(=O)Cc2ccc(NC(=O)C3CCCN(C(=O)C4CCCCC4)C3)cc2)c1)C1CC1 (stereo unspecified)	-0.6	1.0	-1.0	-0.3	0.0	x	x
CC1=CC(C)(C)n2c(O)c(N=NC(N)=S)c3cccc1c32	-1.4	-3.8	-1.8	1.2	-2.5	x	x
COc1ccc(Nc2nc(N)c([N+](=O)[O-])c(NCCO)n2)cc1	-0.4	-1.5	-1.1	x	0.6	x	x
CN(C)S(=O)(=O)c1cccc(C(=O)N/N=C\c2ccccc2[N+](=O)[O-])c1	6.9*	11.4*	0.6	x	3.5	11.6*	9.7*
O=C(Nc1cc(Cl)ccc1Oc1ccccc1)c1ccccc1F	-1.0	-1.1	-1.4	-0.5	-1.8	x	x
CN(C)CCN(C(=O)c1ccc2c(c1)CCCC2)c1nc2cc3c(cc2s1)OCCO3	6.0*	5.1	-0.3	2.4	6.1*	4.4*	1.5
Cc1ccc(C(=O)OCC(=O)N2CCNC2=O)c(C)c1	6.9*	8.8	-0.6	3.6	3.8	7.1*	5.9*
